# In PubChem BioAssay (NCATS):
# Values joined by “and” are separate entries in the source; they are usually repeats but may differ in a detail not shown here. Equal values may be shown once. Inconclusive results are not listed. A structure can be active in one record and inactive in another. Active and inactive are the calls of the source. Unless noted, the call rests on the fitted dose curve; in most records, active means well fitted curve in the direction sought with a large enough effect; inconclusive means small, poorly fitted or top-dose-only effect, or another doubt; inactive means no such curve, though single readings can be large; an effect the other way counts as inactive or inconclusive.
# Columns and labels:
# [1] = target: Peroxisome proliferator-activated receptor delta (Homo sapiens) (UniProt Q03181); assay: qHTS assay for small molecule agonists of peroxisome proliferator-activated receptor delta signaling (AID 588534; calls by dose curve;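 further: 0% = DMSO basal wells and 100% = positive control agonist at 10 µM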)
# How it was run: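 Titration series tested in agonist mode on beta-lactamase reporter cells; 18 hrs at 37 C after a 5 hr pre-incubation. Readout: CCF4 fluorescence, 2 hrs RT. Hill equation gives EC50 and maximal response.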
# [2] = target: Thyroid hormone receptor beta (Homo sapiens) (UniProt P10828); assay: qHTS assay for small molecule agonists of thyroid hormone receptor beta signaling (AID 588545; calls by dose curve;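 further: 0% = DMSO only and 100% = 10 nM T3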)
# How it was run: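 Efficacy and EC50 values derive from Hill fits of qHTS titration data, normalized to 10 nM T3 and DMSO-only wells. HEK 293 reporter cells were stimulated for 18 hrs at 37 C, with beta-lactamase activity measured by CCF4 fluorescence.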
# [3] = target: Thyroid hormone receptor beta (Homo sapiens) (UniProt P10828); assay: qHTS assay for small molecule antagonists of thyroid hormone receptor beta signaling (AID 588547; active means well fitted inhibition curve with a large enough effect in the signal ratio, with a control signal flat, not every such curve was filed as active; the % refers to the signal ratio;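 further: cells stimulated with 0.4 nM T3 agonist during compound exposure; on the % scale 0 is the no-effect control and ±100 the full control effect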); conditions: TR-UAS-bla HEK293, beta-lactamase ratio, antagonist mode, 18 h
# How it was run: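 Inhibition of T3-driven (0.4nM final) beta-lactamase reporter activity was measured over 0.59 nM to 92 uM compound after 18 h at 37 C. The cells were GripTite HEK293 TR-UAS-bla in charcoal/dextran-stripped serum, with CCF4 ratio read-out and IC50 from Hill fits.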
# [4] = qHTS assay for small molecule agonists of the antioxidant response element (ARE) signaling pathway (AID 651741; active means well fitted activation curve with a large enough effect in the signal ratio; the % refers to the signal ratio; further: potency means the concentration at half of the fitted maximal effect; on activation: % of control where 0% means no effect)
# How it was run: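 Agonist activity is measured as ARE-driven beta-lactamase expression in a stable HepG2 reporter line, using 16 h compound treatment at 37 C and a FRET substrate fluorescence readout after 2 h.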
# [5] = qHTS assay for small molecule activators of the p53 signaling pathway (AID 651743; active means well fitted activation curve with a large enough effect in the signal ratio, not every such curve was filed as active; the % refers to the signal ratio; further: % of control where 0% means no effect); conditions: HCT-116 p53RE-bla, beta-lactamase FRET ratio, 16 h; activation: stronger effect = higher value
# How it was run: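 A beta-lactamase reporter under p53 response element control, stably carried by HCT-116 cells, reported pathway activation. Test compounds were applied for 16 hours at 37 C, and fluorescence was measured 2 hours after adding the B/G FRET substrate.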
# [6] = qHTS assay for small molecule activators of the nuclear factor-kappa B (NF-kB) signaling pathway (AID 651749; active means well fitted activation curve with a large enough effect in the signal ratio; the % refers to the signal ratio; further: % of control where 0% means no effect); conditions: NF-kB-bla ME-180 cells, beta-lactamase FRET ratio, 16 h; activation: stronger effect = higher value
# How it was run: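 FRET-based beta-lactamase detection in ME-180 cells reports NF-kB response-element-driven transcription following overnight (16 hr) compound treatment.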
# [7] = qHTS assay for small molecule antagonists of the retinoid-related orphan receptor gamma (ROR-gamma) signaling pathway - cell viability counter screen (AID 720652; active means well fitted curve in the direction sought with a large enough effect in the repeat runs; an effect the other way counts as inactive or inconclusive;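 further: compound exposure lasted 16 hr before ATP read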; further: potency means the concentration at half of the fitted maximal effect)
# How it was run: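 CHO RORE-LUC/TET-ROR line, 1,000 cells/well, 37 C 5% CO2 5 hr; cpd or DMSO + doxycycline induction, 16 hr. CellTiter-Glo, 30 min RT, luminescence = ATP content.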
# [8] = target: Nuclear receptor subfamily 1 group I member 2 (Rattus norvegicus) (UniProt Q9R1A7); assay: qHTS assay for small molecule activators of the rat pregnane X receptor (rPXR) signaling pathway (AID 651751; call rule not given here; further: 0% is about no effect); conditions: rPXR reporter cells, luciferase (One-Glo), 24 h
# [9] = target: Cytochrome P450 2C9 (Homo sapiens) (UniProt P11712); assay: qHTS Assay for Inhibitors and Substrates of Cytochrome P450 2C9 (AID 883); further: on the % scale 0 is the no-effect control and ±100 the full control effect; nearly all actives have a fitted effect of over 60% in size
# How it was run: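 Turnover of Luciferin-H (100uM, KM) by 10nM human CYP2C9 was measured over 60 min at 37C with NADPH regeneration; inhibitors and some substrates reduce luminescence. Data normalized to sulphaphenazole 57uM.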
# [10] = Cellular Toxicity (caspase-3) Jurkat (AID 655); conditions: Jurkat caspase-3 activation, luminescence; caspase-3 activation: at 92.2 µM (top of the series), DMSO = 0%, tamoxifen = 100%;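 further: cells exposed to compound for 16 h at 37 °C before reading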; further: potency means the concentration at half of the fitted maximal effect
# How it was run: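 Luminescent Caspase-Glo 3/7 read-out (20 min, room temperature) after 16 h compound treatment at 37 C of 5000 Jurkat cells per well. AC50 derived by Hill-equation fitting, scaled between DMSO basal and 100 uM tamoxifen stimulation.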
# [11] = Cell Viability - LYMP2-026 (AID 989);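 further: cells exposed to compound for 24 h at 37 °C; nearly all actives have a fitted effect of over 50% in size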; further: potency means the concentration at half of the fitted maximal effect
# How it was run: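 qHTS cytotoxicity: 2500 cells/well, 5 hr 37 C, compound 24 hr 37 C, CellTiter-Glo 30 min RT, luminescence. Tetraoctylammonium bromide positive control. AC50 via standard Hill fit.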
# [12] = target: Vitamin D3 receptor (Homo sapiens) (UniProt P11473); assay: qHTS assay for small molecule antagonists of vitamin D receptor signaling (AID 588541; calls by dose curve; further: potency means the concentration at half of the fitted maximal effect)
# How it was run: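 Antagonist-mode beta-lactamase reporter assay: HEK293T VDR-UAS-bla cells were exposed to titrated compound alongside 1-alpha,25-dihydroxyvitamin D3 at 3 nM final for 16 h. Values were normalized to the 50 nM agonist control and DMSO basal, with IC50 and efficacy from Hill equation fits.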
# [13] = qHTS assay for small molecule antagonists of retinoid X receptor alpha signaling (AID 588546; active means well fitted inhibition curve with a large enough effect in the signal ratio, with a control signal flat, not every such curve was filed as active; the % refers to the signal ratio; further: potency means the concentration at half of the fitted maximal effect;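 on max response: cells stimulated with 9-cis-retinoic acid as agonist; on the % scale 0 is the no-effect control and ±100 the full control effect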); conditions: HEK293T RXRa-UAS-bla, beta-lactamase ratio, antagonist mode; measured here: W530 green channel, cytotoxicity proxy
# How it was run: (§1)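 Beta-lactamase reporter inhibition, read as CCF4 fluorescence ratio (ex 405, em 460/530 nm) after 2 h at RT. HEK293T UAS-bla cells, 2500/well, were stimulated with 9-cis-RA at 500 or 100 nM final alongside test compound for 18 h at 37 C.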
# [14] = target: Retinoic acid receptor RXR-alpha (Homo sapiens) (UniProt P19793); assay: as above; conditions: HEK293T RXRa-UAS-bla, beta-lactamase ratio, antagonist mode
# How it was run: as §1
# [15] = target: Nuclear receptor ROR-gamma (Homo sapiens) (UniProt P51449); assay: qHTS assay for small molecule antagonists of the retinoid-related orphan receptor gamma (ROR-gamma) signaling pathway (AID 651802); further: nearly all actives have a fitted effect of over 60% in size; further: potency means the concentration at half of the fitted maximal effect
# How it was run: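 Luciferase read-out: ONE-Glo luminescence after 30 min at room temperature, following 16hr doxycycline induction at 37C, 5% CO2 of CHO cells with TET-inducible ROR and RORE-LUC reporter; decreased luminescence = reduced reporter activity.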
# [16] = qHTS assay for small molecule activators of the human pregnane X receptor (PXR) signaling pathway (AID 720659; call rule not given here; further: 0% is about no effect)
# [17] = target: Vitamin D3 receptor (Homo sapiens) (UniProt P11473); assay: qHTS assay for small molecule agonists of vitamin D receptor signaling (AID 588543; calls by dose curve;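 further: 0% = DMSO basal and 100% = reference agonist control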)
# How it was run: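 Agonist-mode beta-lactamase reporter: HEK293T VDR-UAS-bla cells in charcoal-stripped 2% FBS, compound series 16 h 37 C, CCF4 2 h RT. EC50 from Hill fit, scaled against DMSO and 50 nM calcitriol control.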
# Vitamin D3 receptor (Homo sapiens), sequence (P11473 whole entry, looked up): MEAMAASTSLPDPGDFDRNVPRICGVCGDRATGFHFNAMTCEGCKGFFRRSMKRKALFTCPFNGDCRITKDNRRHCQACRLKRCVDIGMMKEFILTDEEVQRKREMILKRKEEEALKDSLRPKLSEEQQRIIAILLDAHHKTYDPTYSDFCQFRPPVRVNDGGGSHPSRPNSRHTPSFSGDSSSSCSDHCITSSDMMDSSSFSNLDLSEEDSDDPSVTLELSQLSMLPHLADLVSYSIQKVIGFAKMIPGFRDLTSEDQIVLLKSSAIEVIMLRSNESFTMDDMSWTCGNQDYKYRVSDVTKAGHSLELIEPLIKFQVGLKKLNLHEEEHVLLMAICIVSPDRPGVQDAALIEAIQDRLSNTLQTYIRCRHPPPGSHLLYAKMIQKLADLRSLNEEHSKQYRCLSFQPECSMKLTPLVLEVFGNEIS
# Nuclear receptor ROR-gamma (Homo sapiens), sequence (P51449 whole entry, looked up): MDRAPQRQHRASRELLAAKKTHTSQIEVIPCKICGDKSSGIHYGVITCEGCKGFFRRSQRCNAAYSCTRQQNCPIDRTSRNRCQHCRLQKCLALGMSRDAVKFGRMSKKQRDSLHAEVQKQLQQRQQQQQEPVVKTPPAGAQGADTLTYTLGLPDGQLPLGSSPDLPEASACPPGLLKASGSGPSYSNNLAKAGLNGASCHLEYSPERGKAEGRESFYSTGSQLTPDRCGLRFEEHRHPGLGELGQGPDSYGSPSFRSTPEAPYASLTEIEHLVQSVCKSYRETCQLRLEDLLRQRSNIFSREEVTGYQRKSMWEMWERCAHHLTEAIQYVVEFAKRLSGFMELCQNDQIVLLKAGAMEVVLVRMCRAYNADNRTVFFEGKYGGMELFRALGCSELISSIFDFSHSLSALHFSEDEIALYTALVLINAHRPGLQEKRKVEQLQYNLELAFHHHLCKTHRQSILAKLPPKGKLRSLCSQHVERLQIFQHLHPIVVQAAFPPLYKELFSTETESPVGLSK
# Cytochrome P450 2C9 (Homo sapiens), sequence (P11712 whole entry, looked up): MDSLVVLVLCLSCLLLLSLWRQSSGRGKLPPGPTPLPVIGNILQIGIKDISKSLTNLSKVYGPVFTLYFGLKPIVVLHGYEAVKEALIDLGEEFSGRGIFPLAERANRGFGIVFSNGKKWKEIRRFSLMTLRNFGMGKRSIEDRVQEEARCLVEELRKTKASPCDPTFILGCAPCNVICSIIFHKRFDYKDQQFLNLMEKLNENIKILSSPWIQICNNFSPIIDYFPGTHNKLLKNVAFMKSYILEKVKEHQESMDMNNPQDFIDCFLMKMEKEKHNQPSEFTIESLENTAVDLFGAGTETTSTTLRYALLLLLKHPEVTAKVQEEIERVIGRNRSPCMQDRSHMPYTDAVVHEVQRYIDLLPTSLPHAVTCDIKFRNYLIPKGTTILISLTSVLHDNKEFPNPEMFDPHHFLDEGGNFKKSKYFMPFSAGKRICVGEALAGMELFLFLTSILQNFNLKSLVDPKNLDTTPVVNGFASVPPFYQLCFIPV
# Retinoic acid receptor RXR-alpha (Homo sapiens), sequence (P19793 whole entry, looked up): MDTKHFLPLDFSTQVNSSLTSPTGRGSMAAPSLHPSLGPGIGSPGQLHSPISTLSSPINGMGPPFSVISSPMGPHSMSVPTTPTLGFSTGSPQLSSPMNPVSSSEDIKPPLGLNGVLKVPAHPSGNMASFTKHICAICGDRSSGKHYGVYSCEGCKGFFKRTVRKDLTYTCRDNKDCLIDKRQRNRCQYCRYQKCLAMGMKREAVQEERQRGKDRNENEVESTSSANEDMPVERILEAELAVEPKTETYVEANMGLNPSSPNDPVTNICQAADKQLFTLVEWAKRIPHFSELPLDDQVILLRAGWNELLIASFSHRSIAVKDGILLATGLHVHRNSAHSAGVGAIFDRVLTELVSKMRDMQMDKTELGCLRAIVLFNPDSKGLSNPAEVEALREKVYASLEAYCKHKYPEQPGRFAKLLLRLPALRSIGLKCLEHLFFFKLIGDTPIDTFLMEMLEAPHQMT
# Thyroid hormone receptor beta (Homo sapiens), sequence (P10828 whole entry, looked up): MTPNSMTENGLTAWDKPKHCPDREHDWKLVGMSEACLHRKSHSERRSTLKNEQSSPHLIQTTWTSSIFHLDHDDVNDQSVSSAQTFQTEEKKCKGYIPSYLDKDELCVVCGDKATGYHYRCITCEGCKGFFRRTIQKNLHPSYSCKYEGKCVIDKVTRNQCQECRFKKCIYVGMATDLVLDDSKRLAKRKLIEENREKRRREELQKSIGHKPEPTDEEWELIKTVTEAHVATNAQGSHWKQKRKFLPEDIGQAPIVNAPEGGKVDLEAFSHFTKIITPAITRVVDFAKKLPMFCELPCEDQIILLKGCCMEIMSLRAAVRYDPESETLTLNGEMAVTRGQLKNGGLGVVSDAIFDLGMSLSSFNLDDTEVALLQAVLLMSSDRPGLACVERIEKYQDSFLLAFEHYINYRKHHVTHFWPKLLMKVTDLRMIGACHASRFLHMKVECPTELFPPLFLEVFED
# Peroxisome proliferator-activated receptor delta (Homo sapiens), sequence (Q03181 whole entry, looked up): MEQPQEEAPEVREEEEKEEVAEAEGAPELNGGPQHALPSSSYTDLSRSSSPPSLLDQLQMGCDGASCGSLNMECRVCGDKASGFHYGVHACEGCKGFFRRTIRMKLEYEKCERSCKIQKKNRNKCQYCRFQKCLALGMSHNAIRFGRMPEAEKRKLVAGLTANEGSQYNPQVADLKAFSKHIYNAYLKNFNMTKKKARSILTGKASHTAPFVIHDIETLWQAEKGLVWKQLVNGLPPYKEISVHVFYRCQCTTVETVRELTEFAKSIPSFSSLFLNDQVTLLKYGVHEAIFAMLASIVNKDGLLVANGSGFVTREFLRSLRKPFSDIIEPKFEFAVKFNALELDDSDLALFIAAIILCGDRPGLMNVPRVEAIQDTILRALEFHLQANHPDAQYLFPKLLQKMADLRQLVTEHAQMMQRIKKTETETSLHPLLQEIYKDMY
# Nuclear receptor subfamily 1 group I member 2 (Rattus norvegicus), sequence (Q9R1A7 whole entry, looked up): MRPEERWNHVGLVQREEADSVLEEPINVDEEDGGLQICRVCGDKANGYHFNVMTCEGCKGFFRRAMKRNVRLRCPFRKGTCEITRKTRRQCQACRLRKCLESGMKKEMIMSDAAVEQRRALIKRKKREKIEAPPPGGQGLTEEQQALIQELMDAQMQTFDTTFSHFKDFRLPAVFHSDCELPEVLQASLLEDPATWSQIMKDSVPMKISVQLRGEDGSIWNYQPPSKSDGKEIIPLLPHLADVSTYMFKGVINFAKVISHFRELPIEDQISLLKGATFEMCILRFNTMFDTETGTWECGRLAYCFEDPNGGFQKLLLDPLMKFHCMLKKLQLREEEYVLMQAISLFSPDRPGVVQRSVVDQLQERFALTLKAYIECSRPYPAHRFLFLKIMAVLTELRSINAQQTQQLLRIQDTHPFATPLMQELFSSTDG
smiles,measurement,setting,value
COP(=O)(OC)O/C(=C\Cl)c1cc(Cl)c(Cl)cc1Cl,outcome,[1],inactive
same,Potency,[2],inactive
same,activity change % (negative = inhibition),[3],2.4% (inactive)
same,Potency,[4],37.6 µM (active)
same,activation,[5],-0.853% (inactive)
same,activation,[6],-1.17% (inactive)
same,Potency,[7],inactive
same,max response,[8],1.57% (inactive)
CN[C@H]1[C@H]2[C@H]3CCN2C[C@@H]1O3,Potency,[9],inactive
Nc1ccccc1C(=O)OCCc1ccccc1,caspase-3 activation,[10],-5.89% (inactive)
same,Potency,[11],inactive
same,Potency,[12],inactive
same,Potency,[2],inactive
same,max response,[13],-8.78%
same,max response,[14],-9.65% (inactive)
same,activity change % (negative = inhibition),[3],-14.2% (inactive)
same,activation,[5],-0.792% (inactive)
same,activation,[6],0.217% (inactive)
same,Potency,[15],inactive
same,Potency,[7],inactive
same,outcome,[16],inactive
COc1cc2c(cc1OC)[C@]13CCN4CC5=CCO[C@@H]6CC(=O)N2[C@@H]1[C@H]6[C@@H]5C[C@H]43,Potency,[9],inactive
O=[N+]([O-])c1cc(C(F)(F)F)cc([N+](=O)[O-])c1Cl,Potency,[11],31.6 µM (active)
same,outcome,[1],inactive
same,Potency,[12],inactive
same,outcome,[17],inactive
same,max response,[13],0.867%
same,max response,[14],20% (inactive)
same,activity change % (negative = inhibition),[3],-4.32% (inactive)
same,Potency,[4],inactive
same,activation,[6],-0.593% (inactive)
same,Potency,[15],inactive
same,Potency,[7],66.8 µM (active)
same,max response,[8],-2.25% (inactive)
same,outcome,[16],inactive
[CH3][Hg][Cl],caspase-3 activation,[10],-8.35% (inactive)
same,Potency,[11],5.01 µM (active)
same,Potency,[12],3.16 µM (active)
same,max response,[13],-30.3%
same,Potency,[14],2.24 µM (active)
same,Potency,[4],23.7 µM (active)
same,Potency,[15],6.68 µM (active)
same,Potency,[7],10.6 µM (active)
O=C1C2(Cl)C3(Cl)C4(Cl)C(Cl)(Cl)C5(Cl)C3(Cl)C1(Cl)C5(Cl)C24Cl (stereo not given),outcome,[1],inactive
same,Potency,[12],39.8 µM (active) and inactive
same,activation,[6],4.98% (inactive)
same,Potency,[15],9.44 µM (active) and 10.6 µM (active)
same,Potency,[7],26.6 µM (active) and 29.8 µM (active)
CN(C)c1ccc(N=O)cc1,Potency,[11],2.51 µM (active)
same,Potency,[2],inactive
same,Potency,[4],13.3 µM (active)
same,activation,[5],-1.31% (inactive)
same,Potency,[15],7.5 µM (active)
CC[C@H]1CN2CC[C@@H]1C[C@@H]2[C@H](O)c1ccnc2ccccc12,Potency,[9],inactive
Oc1c(Br)c(Br)c(Br)c(Br)c1Br,Potency,[10],31.6 µM (active)
same,Potency,[11],inactive
same,outcome,[1],inactive
same,outcome,[17],inactive
same,Potency,[7],inactive
same,outcome,[16],inactive
